Laboratory results published in PubChem BioAssay AID1117290 (Broad Institute, 2014).
Measured potencies and affinities stand elsewhere. Activity calls are given as the source filed them.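 The calls were made as follows: active = every replicate test called active, each showing a drop in signal with a fitted potency within twice the top tested dose; inconclusive = tests disagree, or fits are weak, flat midrange or poor; inactive = every test flat, rising or fitted past the limit.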

Test: lung carcinoma cell viability loss – CellTiter-Glo luminescence, dry powder, set 18, cytotoxicity control, dose response (AID 1117290)
Details: A549 viability, CellTiter-Glo ATP luminescence, 72 h; series mostly up to 26 µM; activity change, negative = cytotoxicity: at the top concentration

Row | Compound | activity change, negative = cytotoxicity | outcome
1 | COc1ccc(C(=O)Nc2cc(C(F)(F)F)ccc2N2CCCC2)cc1S(=O)(=O)O | -14.3% (inactive) | –
2 | CC(=O)N1CCN(C(=O)C2(NC(=O)Nc3ccc(F)cc3)CCCC2)CC1 | -13.4% (inactive) | –
3 | COc1ccc(C2=NN(c3ccc(C(=O)O)cc3)C(c3ccc(OC)c(OC)c3)C2)cc1 (stereo not given) | -11.2% (inactive) | –
4 | Cn1cnc(S(=O)(=O)Nc2cc(C(F)(F)F)ccc2N2CCCCC2)c1 | 17.9% (inactive) | –
5 | COc1ccc(C(=O)O)cc1S(=O)(=O)Nc1cc(C(F)(F)F)ccc1N1CCCCC1 | – | inactive
6 | N#Cc1ccc(S(=O)(=O)Nc2cc(C(F)(F)F)ccc2N2CCCCC2)cc1 | -14.7% (inactive) | –
7 | O=S(=O)(Nc1cc(C(F)(F)F)ccc1N1CCCCC1)c1ccc(Cl)cc1 | -14.8% (inactive) | –
8 | CC(=O)N1CCN(C(=O)C2(NC(=O)Nc3cccc(F)c3)CCCCC2)CC1 | -10.3% (inactive) | –
9 | O=S(=O)(O)c1ccc(N2N=C(c3ccccc3)CC2c2ccccc2)cc1 (stereo not given) | -2.2% (inactive) | –
10 | O=S(=O)(Nc1cc(C(F)(F)F)ccc1N1CCCCC1)c1ccccc1 | -6.73% (inactive) | –
